Assay outcomes deposited in PubChem BioAssay by National Center for Advancing Translational Sciences (NCATS).
A selection: hits, their analogues and other compounds. The true share with any hit is near 12%.
NS1 inh: blocks influenza NS1 protein function; AID 2326; Potency, µM (titrated, usually from 46.1 µM), without a hit: at the highest dose activity, positive = more growth; 0.4% of 270,000 active; also: potency is read from the fitted curve at half-maximal effect; actives are rising curves; nearly all actives have a fitted effect of over 50% in size
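OD600 was taken as the measure of yeast growth restored by compound in an NS1-expressing S. cerevisiae strain. Cells had been washed out of glucose medium and diluted 1:100 into galactose -URA medium, pH 6.0.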
Shiga inhibitor: Shiga toxin inhibition; Vero cells, Shiga toxin protein synthesis inhibition reporter; inhibition, % at 38.7 µM; 9.2% of 290,000 active; in the data active = inhibition mostly above about 28%, no sharp cut-off; inactive = mostly below about 43%; also: 0% is about no effect
CHX counter: affects cycloheximide protein synthesis inhibition readout, counter-screen | cell reporter, cycloheximide protein synthesis inhibition counterscreen | max response, % | 12% of 300,000 active; in the data active = max response mostly above about 13%, no sharp cut-off; inactive = mostly below about 14%; also: read at 38.3 µM for the half of the compounds with a filed dose; 0% is about no effect
SARS PLP yeast: blocks SARS-CoV papain-like protease in a yeast assay; Potency, µM (series often up to 32.9 µM), for the others: at the top dose activity, positive = growth rescue, actives largely listed as activators; S. cerevisiae expressing SARS-CoV PLpro, growth rescue; 0.19% of 330,000 active; also: potency is read from the fitted curve at half-maximal effect; 0% is about no effect; nearly all actives have a fitted effect of over 55% in size
The depositor's hits bear a star; u = inconclusive; x = not tested or not shown. Unless noted, calls follow the shape of the full dose curve.

SMILES	NS1 inh	Shiga inhibitor	CHX counter	SARS PLP yeast
O=C(CNc1ccccc1)N/N=C/c1ccc([N+](=O)[O-])cc1	3%	-3	9	23%
C[C@H](NC(=O)c1ccc(C(C)(C)C)cc1)C(=O)N1CCC2(CC1)NCCc1[nH]cnc12	-10%	-4	-2	-2%
CCCOc1ccc(C(=O)Nc2ccc3c(c2)OCCO3)cc1	-6%	73*	36*	-2%
CCCOC(=S)NC(=O)c1sc2ccccc2c1Cl	-37%	63*	40*	-3%
CNc1c([N+](=O)[O-])cnn1-c1ccc(Cl)cc1	2%	11	-3	-2%
Nc1ccccc1SCc1cn2ccccc2n1	-6%	55*	68*	-22%
COC(=O)Nc1ccc(Cn2cc(C(F)(F)F)ccc2=O)cc1	x	-9	-1	0%
CC(NC(=O)C1CCN(S(=O)(=O)c2cc([N+](=O)[O-])ccc2Cl)CC1)c1ccccc1 (stereo not drawn)	9%	-8	-2	-9%
Cc1cc(C)n(-c2ccc(C(=O)NC3=NCCS3)cc2)n1	-19%	92*	41*	4%
COc1cc(/C=C(\CC(=O)O)c2nc3ccccc3s2)cc(OC)c1O	x	13	17	1%
Cc1ccc(C2=NCCn3nc4cc([N+](=O)[O-])ccc4c32)cc1	x	x	x	-4%
COCC(=O)Nc1c(C(=O)Nc2ccc3c(c2)OCO3)oc2ccccc12	8%	11	7	-8%
COc1ccc(OC)c(-c2csc(NC(=O)c3ccccc3F)n2)c1	3%	-5	-2	3%
Brc1ccc(Cn2c(-c3ccc(Br)o3)nc3ccccc32)o1	-21%	22	18*	-22%
COc1ccc(-c2csc(NC(=O)CSCc3c(C)noc3C)n2)c(OC)c1	x	x	x	-8%
CCCCc1nnc(NC(=O)c2ccc3[nH]c(=O)c(=O)[nH]c3c2)s1	13%	-2	-1	3%
Cc1ccc(NC(=O)c2cc(NC(=O)c3ccco3)ccc2N2CCOCC2)cc1Cl	2%	-9	-2	1%
COc1ccc(CC(NC(C)=O)C(=O)N2CCN(C(=O)Nc3ccc(Cl)cc3)CC2)cc1OC (stereo not drawn)	-71%	44	14*	5%
CC(=O)Nc1ccc(Nc2ccc([N+](=O)[O-])cn2)cc1	-8%	37	6	0%
COc1ccc(-c2nc(CSCC(=O)N3CCN(C)CC3)c(C)o2)cc1OC	7%	-8	-5	3%
O=[N+]([O-])c1cc(Cl)cc(/C=N/Nc2nc3ccccc3s2)c1O	-2%	41*	32*	-4%
Cc1ccc(NC(=O)NC(=O)N(c2ccccc2)S(C)(=O)=O)cc1	u	50*	27*	4%
O=C1CC(c2cccs2)c2ccc3ccccc3c2N1 (stereo not drawn)	x	46	21	-9%
CCc1ccc(C(=O)NNc2ccccc2F)cc1	-6%	71*	36*	-2%
Fc1cccc(/C=N/NC(=S)Nc2ccccc2Cl)c1	10%	31	36*	-24%
SMILES	NS1 inh	Shiga inhibitor	CHX counter	SARS PLP yeast
O=c1onc2n1-c1cc(Br)ccc1OC2	-5%	x	x	x
O=C(CCCSc1ccc(Cl)cc1)Nc1ccccc1O	-128%	31	27*	-69%
COc1ccc(-c2csc(CCN3N=C(C)CC3=O)n2)cc1	9%	61	15	0%
CN(C)/C=C/C(=O)c1ccc(Cl)s1	-38%	35	16*	-4%
Cc1ccc2oc(-c3cccc(NC(=O)Cn4cnc5c(=O)n(C)c(=O)n(C)c54)c3)nc2c1	x	137*	34*	0%
COc1ccc(-c2cc3cccc(OC)c3oc2=O)cc1	-8%	64*	28*	-5%
Cc1[nH]c2ccccc2c1/C=N/Nc1ccccc1[N+](=O)[O-]	x	86*	37*	-1%
COc1ccccc1C(=O)OCC(=O)c1cccc([N+](=O)[O-])c1	-3%	-9	28*	1%
Cc1ccc(SC[C@H](c2ccccc2)N2CCN(CCc3ccccc3)CCC2=O)cc1	-43%	59*	33*	-2%
Cc1ccc(NC(=O)CN(C)C(=O)Nc2ccc(C)cc2)cc1	-3%	69*	22*	-4%
O=c1[nH]c(/C=C/c2ccccc2[N+](=O)[O-])nc2ccccc12	-5%	-7	9	1%
CC(=O)Nc1cccc(-c2csc(Nc3ccc(Cl)cn3)n2)c1	10%	146*	46*	-2%
Cc1cc(C)n(-c2ccc(NC(=O)C3CCCCN3C(=O)c3ccc(C)s3)cc2)n1 (stereo not drawn)	-2%	-17	-1	-1%
C1=C(c2ccccc2)Nc2ccccc2N=C1c1ccccc1	-28%	36*	14	-23%
O=C(O)c1cccc(NC(=O)c2ccc3c(c2)C(=O)N(C2CCCCC2)C3=O)c1	u	108*	44*	-6%
